From PubChem BioAssay (NCATS)
Records with an inconclusive call do not appear. Calls of active or inactive are those of the source. Unless noted, calls come from the whole dose curve; as a rule, active = well fitted curve in the direction sought with a large enough effect; inconclusive = small, poorly fitted or top-dose-only effect, or another doubt; inactive = no such curve, though single readings can be large; an effect the other way counts as inactive or inconclusive.

What was measured:
[1] = biological target: Guanine nucleotide-binding protein G(i) subunit alpha-1 (Homo sapiens) (UniProt P63096); test: qHTS Assay for Inhibitors of RGS12 GoLoco Motif Activity (Green Fluorophore) (AID 879);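 note: 0% = labeled peptide with Gαi1 and full inhibition = labeled peptide alone without protein; negative values mean loss of peptide binding seen as reduced polarization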
Procedure, shortened: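 A drop in FITC polarization marked displacement of the FITC-tagged RGS12 GoLoco peptide (10 nM) from Gαi1 (50 nM). Compounds were incubated 10 min at room temperature in Tris pH 7.5 buffer containing 150 mM NaCl, 0.1 mM GDP and 0.05% NP40; unlabeled peptide titration served as control.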

[2] = biological target: Cytochrome P450 2C9 (Homo sapiens) (UniProt P11712); test: qHTS Assay for Inhibitors and Substrates of Cytochrome P450 2C9 (AID 883); note: nearly all actives have a fitted effect of over 60% in size; note: potency is the fitted concentration of half-maximal effect
Procedure, shortened: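 Turnover of Luciferin-H (100uM, KM) by 10nM human CYP2C9 was measured over 60 min at 37C with NADPH regeneration; inhibitors and some substrates reduce luminescence. Data normalized to sulphaphenazole 57uM.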

[3] = biological target: Cytochrome P450 3A4 (Homo sapiens) (UniProt P08684); test: qHTS Assay for Inhibitors and Substrates of Cytochrome P450 3A4 (AID 884); note: % is set by controls: 0 for no effect and ±100 for the full control effect; nearly all actives have a fitted effect of over 50% in size
Procedure, shortened: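 Luminescent readout of luciferin produced by CYP3A4 (20 nM) dealkylation of Luciferin-PPXE, 25 uM (its KM). NADPH-driven reaction ran 60 min at RT after 10 min compound preincubation; data scaled to 57 uM ketoconazole as 100% inhibition.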

[4] = biological target: Cytochrome P450 2C19 (Homo sapiens) (UniProt P33261); test: qHTS Assay for Inhibitors and Substrates of Cytochrome P450 2C19 (AID 899); details: recombinant CYP2C19, luciferin-H EGE luminescence; note: potency is the fitted concentration of half-maximal effect; nearly all actives have a fitted effect of over 60% in size
Procedure, shortened: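 Reactions contain 5nM enzyme, 10uM Luciferin-H EGE (KM) and 50mM KPO4; compound preincubates 10 min at 37C, NADPH regeneration starts turnover for 60 min. Luminescence after detection reagent gives activity.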

[5] = Confirmation and Secondary Assay for Modulators of Hemoglobin Beta Chain Splicing at IVS2 654 locus (AID 910);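 note: HeLa cells stably carrying EGFP split by mutant beta-globin IVS2-654 intron; per-well total GFP intensity by laser scanning cytometry after 2-day treatment; % of control where 0% means no effect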
Procedure, shortened: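 Readout: per-well total peak green fluorescence (488 nm ex, 500–520 nm em) from objects 5–250 µm, reflecting correct splicing of an EGFP-654 reporter. Compounds were applied for 2 days at 37 °C to overnight-plated HeLa EGFP-654 cells; controls were DMSO and 500 nM IVS2-654 PNA.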

[6] = Cellular Toxicity (caspase-3) Jurkat (AID 655); details: Jurkat caspase-3 activation, luminescence, DMSO = 0%, tamoxifen = 100%; at 92.2 µM (top of the series);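 note: cells exposed to compound for 16 h at 37 °C before reading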
Procedure, shortened: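 Caspase 3/7 activation is scored as increased luminescence in Jurkat cells cultured with compound for 16 hours in complete medium. AC50 values come from Hill fits of qHTS concentration-response data normalized to DMSO and 100 uM tamoxifen controls.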

[7] = Cellular Toxicity (caspase-3) HUV-EC-C (AID 656)
Procedure, shortened: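 Read-out: luminescence proportional to caspase 3/7 activity, measured 20 min after adding Caspase-Glo 3/7 reagent. Cells (HUV-EC-C) had received compound for 16 hr at 37°C. Increases relative to DMSO and 100 uM tamoxifen gave concentration-response AC50 values.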

[8] = Cellular Toxicity (caspase-3) SHSY5Y (AID 657)
Procedure, shortened: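 Cells plated and incubated 5 h at 37 °C, dosed over a concentration range, incubated 16 h, then given Caspase-Glo 3/7 reagent for 1 h at room temperature before luminescence reading. Staurosporine (10 uM) defined full stimulation.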

[9] = Cellular Toxicity (caspase-3) BJ (AID 658);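 note: 0% = DMSO basal and 100% = 10 µM staurosporine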
Procedure, shortened: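 Caspase-Glo 3/7 luminescence, read 1 hr after reagent at room temperature, in normal BJ fibroblasts exposed 16 hours at 37 °C. AC50 values from Hill-equation concentration-response, scaled between DMSO basal and 10 uM staurosporine as 100%.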

[10] = Cellular Toxicity (caspase-3) MRC-5 (AID 659);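 note: 0% = DMSO basal and 100% = 10 µM staurosporine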
Procedure, shortened: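 Luminescent Caspase-Glo 3/7 read-out (1 h, room temperature) after a 16 h, 37 °C compound exposure of MRC-5 lung fibroblasts at 1500 cells/well. Concentration-response AC50 from Hill equation; 0% DMSO, 100% 10 uM staurosporine.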

[11] = Cellular Toxicity (caspase-3) Mesangial (AID 660);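 note: cells exposed to compound for 16 h before the caspase read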
Procedure, shortened: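 Caspase 3/7 activation measured by Caspase-Glo 3/7 luminescence (20 min, room temperature) following 16 h exposure of mesangial cells (1000/well); AC50 from Hill-equation fit, normalized to DMSO and 100 uM tamoxifen.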

[12] = Cellular Toxicity (caspase-3) SK-N-SH (AID 661);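 note: 0% = DMSO basal and 100% = 10 µM staurosporine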
Procedure, shortened: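 Caspase 3/7 activation was read by luminogenic substrate cleavage after 16 hour treatment of SK-N-SH cells. Signal was scaled between DMSO and 10 uM staurosporine, and concentration-response data were fitted with the Hill equation for AC50.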

[13] = Cellular Toxicity (caspase-3) H-4-II-E (AID 663); details: Potency: caspase-3 activation;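 note: cells exposed to compound for 16 hr before readout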
Procedure, shortened: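 Caspase 3/7 activation measured by luminescent aminoluciferin substrate cleavage after 16 hr compound treatment of H-4-II-E cells in complete medium. Increase normalized between DMSO (basal) and 100 uM tamoxifen (100%); Hill-equation AC50 from concentration-response.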

[14] = Cellular Toxicity (caspase-3) Hek293 (AID 664);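 note: cells exposed to compound for 16 h at 37 °C before readout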
Procedure, shortened: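 Concentration-response qHTS: caspase 3/7 activation measured by luminescent aminoluciferin substrate cleavage after 16 h compound exposure of Hek 293 cells. AC50 from Hill equation, with DMSO as basal and 100 uM tamoxifen as 100%.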

[15] = Cellular Toxicity (caspase-3) N2a (AID 665);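 note: compound exposure lasted 16 h at 37 °C before readout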
Procedure, shortened: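 Caspase-3/7 activation measured as luminescence from Caspase-Glo reagent (1 h, room temperature) after 16 h compound exposure of mouse N2a cells. AC50 values from Hill-equation concentration-response, scaled between DMSO and 10 uM staurosporine.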

[16] = Cellular Toxicity (caspase-3) NIH 3T3 (AID 666);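 note: 0% = DMSO basal and 100% = 100 µM tamoxifen stimulation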
Procedure, shortened: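 Caspase-Glo 3/7 luminescence reported caspase activation in 1000 NIH 3T3 cells/well after 16 h compound exposure at 37 C. DMSO set basal and 100 uM tamoxifen set 100% stimulation; concentration-response modeled with the Hill equation for AC50.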

[17] = Cellular Toxicity (caspase-3) Renal Proximal Tubule (AID 667);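 note: cells exposed to compound for 16 hours at 37 °C before detection; 0% = DMSO basal and 100% = 10 µM staurosporine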
Procedure, shortened: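 In qHTS format, rat primary proximal tubule cells seeded at 1000 per well are exposed to compounds for 16 hours at 37 °C. An increase in Caspase-Glo 3/7 luminescence indicates caspase activation.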

[18] = qHTS Assay for Identification of Small Molecule Antagonists for NFkB Signaling Pathway (AID 895; active = well fitted inhibition curve with a large enough effect in the signal ratio, with a control signal flat, not every such curve was filed as active; the % refers to the signal ratio; note: % is set by controls: 0 for no effect and ±100 for the full control effect)
Procedure, shortened: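 Beta-lactamase reporter read-out (460 and 530 nm emission ratio, 405 nm excitation, 2 hrs substrate loading RT) after 5 hr stimulation with 10 pM TNF alpha in compound-treated NFkB-bla ME-180 cells in low-serum medium.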

[19] = qHTS Assay for Identification of Small Molecule Agonists for Hypoxia Response Element Signaling Pathway (AID 914; active = well fitted activation curve with a large enough effect in the signal ratio, with a control signal flat, not every such curve was filed as active; the % refers to the signal ratio; note: % of control where 0% means no effect); details: ME-180 (cervical carcinoma) HRE-bla reporter, beta-lactamase ratio, CoCl2, 17 h; activation: active compounds read high
Procedure, shortened: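 A beta-lactamase reporter under hypoxia response element control in ME-180 cells served as the system. Compound titrations plus EC50 CoCl2 ran 17 h at 37 degrees Celsius; AC50 values were fitted from %Activity.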

[20] = biological target: Cytochrome P450 2D6 (Homo sapiens) (UniProt P10635); test: qHTS Assay for Inhibitors and Substrates of Cytochrome P450 2D6 (AID 891); details: recombinant CYP2D6, luciferin-ME EGE luminescence; note: potency is the fitted concentration of half-maximal effect; nearly all actives have a fitted effect of over 60% in size
Procedure, shortened: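 Luminescent read-out of luciferin formed by 5 nM human CYP2D6 demethylating 30 uM Luciferin-ME EGE (Km level) over 60 min at room temperature after NADPH regeneration addition. Data normalized to full inhibition by 1.43 uM quinidine.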

Sequence of Cytochrome P450 3A4 (Homo sapiens) (P08684 whole entry, looked up): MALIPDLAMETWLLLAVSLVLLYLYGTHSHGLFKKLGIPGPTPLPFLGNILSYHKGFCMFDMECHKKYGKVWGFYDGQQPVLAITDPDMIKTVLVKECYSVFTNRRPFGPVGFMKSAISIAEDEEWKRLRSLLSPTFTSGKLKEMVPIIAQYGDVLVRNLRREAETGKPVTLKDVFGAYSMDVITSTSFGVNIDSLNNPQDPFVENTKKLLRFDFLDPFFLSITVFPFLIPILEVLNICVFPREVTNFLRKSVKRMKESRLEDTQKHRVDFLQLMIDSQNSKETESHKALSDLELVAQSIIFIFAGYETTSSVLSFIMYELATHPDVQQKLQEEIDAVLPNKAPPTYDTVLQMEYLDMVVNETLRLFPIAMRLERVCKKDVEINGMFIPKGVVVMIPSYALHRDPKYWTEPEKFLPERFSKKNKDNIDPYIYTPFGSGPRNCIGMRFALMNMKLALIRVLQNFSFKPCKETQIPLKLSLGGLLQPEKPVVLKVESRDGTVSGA
Sequence of Guanine nucleotide-binding protein G(i) subunit alpha-1 (Homo sapiens) (P63096 whole entry, looked up): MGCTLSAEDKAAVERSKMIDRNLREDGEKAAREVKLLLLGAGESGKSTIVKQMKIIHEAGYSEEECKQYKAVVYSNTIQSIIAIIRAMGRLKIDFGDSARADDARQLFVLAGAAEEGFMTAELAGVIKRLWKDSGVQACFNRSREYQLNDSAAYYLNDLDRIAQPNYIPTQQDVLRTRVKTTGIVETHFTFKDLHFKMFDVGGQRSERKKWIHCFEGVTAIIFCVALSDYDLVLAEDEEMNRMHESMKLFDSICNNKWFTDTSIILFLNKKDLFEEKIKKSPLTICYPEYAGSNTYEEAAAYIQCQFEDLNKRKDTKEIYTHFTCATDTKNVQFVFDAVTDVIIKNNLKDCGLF
Sequence of Cytochrome P450 2C9 (Homo sapiens) (P11712 whole entry, looked up): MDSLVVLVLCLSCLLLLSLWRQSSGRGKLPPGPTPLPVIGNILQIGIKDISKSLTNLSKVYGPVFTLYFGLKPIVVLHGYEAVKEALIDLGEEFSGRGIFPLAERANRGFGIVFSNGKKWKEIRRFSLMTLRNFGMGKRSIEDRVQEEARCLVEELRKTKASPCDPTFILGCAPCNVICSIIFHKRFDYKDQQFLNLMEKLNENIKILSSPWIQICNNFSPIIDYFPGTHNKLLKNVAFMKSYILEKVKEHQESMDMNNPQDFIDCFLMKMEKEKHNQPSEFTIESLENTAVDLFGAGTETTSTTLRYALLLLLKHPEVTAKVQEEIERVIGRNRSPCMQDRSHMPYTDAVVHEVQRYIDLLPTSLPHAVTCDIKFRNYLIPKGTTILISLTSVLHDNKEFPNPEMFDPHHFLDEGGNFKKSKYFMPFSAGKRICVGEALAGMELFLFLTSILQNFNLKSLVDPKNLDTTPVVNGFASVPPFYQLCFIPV
Sequence of Cytochrome P450 2D6 (Homo sapiens) (P10635 whole entry, looked up): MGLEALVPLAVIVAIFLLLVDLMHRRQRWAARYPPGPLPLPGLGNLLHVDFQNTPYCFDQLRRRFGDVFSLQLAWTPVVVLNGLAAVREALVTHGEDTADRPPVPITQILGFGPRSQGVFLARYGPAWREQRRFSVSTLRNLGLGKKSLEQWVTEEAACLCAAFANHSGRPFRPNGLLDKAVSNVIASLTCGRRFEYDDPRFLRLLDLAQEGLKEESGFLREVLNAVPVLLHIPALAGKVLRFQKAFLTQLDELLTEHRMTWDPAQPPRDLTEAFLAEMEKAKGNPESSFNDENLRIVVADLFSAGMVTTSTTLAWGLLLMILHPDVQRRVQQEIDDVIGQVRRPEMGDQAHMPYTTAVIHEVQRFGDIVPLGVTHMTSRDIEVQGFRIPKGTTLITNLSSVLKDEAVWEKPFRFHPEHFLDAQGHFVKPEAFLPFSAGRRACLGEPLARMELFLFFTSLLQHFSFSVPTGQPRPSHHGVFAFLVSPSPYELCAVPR
Sequence of Cytochrome P450 2C19 (Homo sapiens) (P33261 whole entry, looked up): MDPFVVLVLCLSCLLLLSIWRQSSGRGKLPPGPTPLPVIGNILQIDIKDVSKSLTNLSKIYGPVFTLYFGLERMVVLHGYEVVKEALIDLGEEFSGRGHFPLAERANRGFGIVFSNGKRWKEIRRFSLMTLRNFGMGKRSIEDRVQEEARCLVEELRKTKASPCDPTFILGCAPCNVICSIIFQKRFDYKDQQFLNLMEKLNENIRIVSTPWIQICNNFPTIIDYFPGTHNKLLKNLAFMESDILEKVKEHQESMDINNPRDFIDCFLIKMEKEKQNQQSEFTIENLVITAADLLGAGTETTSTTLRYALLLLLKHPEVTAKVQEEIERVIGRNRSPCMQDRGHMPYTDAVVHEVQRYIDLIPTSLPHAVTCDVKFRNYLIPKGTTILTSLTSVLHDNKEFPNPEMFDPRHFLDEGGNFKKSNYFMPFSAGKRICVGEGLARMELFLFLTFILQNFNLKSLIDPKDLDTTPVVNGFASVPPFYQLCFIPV

CN(C)CCC[C@@]1(c2ccc(F)cc2)OCc2cc(C#N)ccc21
inactive: outcome [1] | Potency [3] | outcome [5]
active: Potency [2] 3.16 µM | Potency [4] 3.16 µM

CN1CCC[C@@H]1CCO[C@](C)(c1ccccc1)c1ccc(Cl)cc1
inactive: outcome [1]

CC(=O)NO
inactive: Potency [3] | outcome [5]

CCCN(CCC)S(=O)(=O)c1ccc(C(=O)O)cc1
inactive: caspase-3 activation [6] 1.65% | outcome [7] | outcome [8] | outcome [9] | outcome [10] | outcome [11] | outcome [12] | Potency [13] | outcome [14] | outcome [15] | outcome [16] | outcome [17] | Potency [3] | outcome [5]

O=c1[nH]c(=O)n([C@H]2C[C@H](O)[C@@H](CO)O2)cc1F
inactive: Potency [3]

Oc1c(Cl)cc(Cl)c(Cl)c1Cc1c(O)c(Cl)cc(Cl)c1Cl
inactive: outcome [7] | outcome [8] | outcome [9] | outcome [10] | outcome [11] | outcome [12] | Potency [13] | outcome [14] | outcome [15] | outcome [16] | outcome [17] | outcome [5]

NC(N)=NCc1cccc(I)c1
inactive: outcome [1] | outcome [18]

OC[C@H]1O[C@@H]2O[C@H]3[C@H](O)[C@@H](O)[C@@H](O[C@H]4[C@H](O)[C@@H](O)[C@@H](O[C@H]5[C@H](O)[C@@H](O)[C@@H](O[C@H]6[C@H](O)[C@@H](O)[C@@H](O[C@H]7[C@H](O)[C@@H](O)[C@@H](O[C@H]8[C@H](O)[C@@H](O)[C@@H](O[C@H]1[C@H](O)[C@H]2O)O[C@@H]8CO)O[C@@H]7CO)O[C@@H]6CO)O[C@@H]5CO)O[C@@H]4CO)O[C@@H]3CO
inactive: caspase-3 activation [6] 1.07% | outcome [7] | outcome [8] | outcome [9] | outcome [10] | outcome [11] | outcome [12] | Potency [13] | outcome [14] | outcome [15] | outcome [16] | outcome [17] | Potency [3]

Oc1ccc(Cl)cc1Cc1cc(Cl)ccc1O
inactive: outcome [7] | outcome [8] | outcome [9] | outcome [10] | outcome [11] | outcome [12] | Potency [13] | outcome [15] | outcome [16] | outcome [17] | outcome [5]
active: caspase-3 activation [6] 86%

COP(=O)(OC)OC(c1ccc(Cl)cc1)P(=O)(OC)OC (stereo not given)
inactive: Potency [3]

COc1ccc(C(Cl)=C(c2ccc(OC)cc2)c2ccc(OC)cc2)cc1
inactive: caspase-3 activation [6] 2.72% | outcome [7] | outcome [8] | outcome [9] | outcome [10] | outcome [11] | outcome [12] | Potency [13] | outcome [14] | outcome [15] | outcome [16] | outcome [17] | Potency [3] | outcome [5]

CCOc1ccc(NC(C)=O)cc1
inactive: caspase-3 activation [6] -0.173% | outcome [7] | outcome [8] | outcome [9] | outcome [10] | outcome [11] | outcome [12] | Potency [13] | outcome [14] | outcome [15] | outcome [16] | outcome [17] | outcome [5] | activation [19] 2%

NCCNc1cccc2ccccc12
inactive: caspase-3 activation [6] 6.22% | outcome [7] | outcome [8] | outcome [9] | outcome [10] | outcome [11] | outcome [12] | Potency [13] | outcome [14] | outcome [15] | outcome [16] | outcome [17] | Potency [3]

C[N+]12CCC(CC1)C(OC(=O)C(O)(c1ccccc1)c1ccccc1)C2 (stereo not given)
inactive: Potency [3] | outcome [5]

O=C1C(O)=C(O)C(=O)C(O)=C1O
inactive: Potency [3] | outcome [5]

CC(C)(C)NC[C@H](O)COc1nsnc1N1CCOCC1
inactive: outcome [1]

COc1ccc(CN(CCN(C)C)c2ncccn2)cc1
inactive: Potency [3] | outcome [5]

CCCCC(CC)COC(=O)c1ccc(N(C)C)cc1 (stereo not given)
inactive: caspase-3 activation [6] 1.94% | outcome [7] | outcome [8] | outcome [9] | outcome [10] | outcome [11] | outcome [12] | Potency [13] | outcome [14] | outcome [15] | outcome [16] | outcome [17]

CN=C(N)NCCC[C@H](N)C(=O)O
inactive: outcome [1] | outcome [18]

Cc1ncc(CO)c(C=O)c1O
inactive: Potency [3]

COc1ccc(C(=O)c2ccccc2)c(O)c1
inactive: caspase-3 activation [6] 25.4% | outcome [7] | outcome [8] | outcome [9] | outcome [10] | outcome [11] | outcome [12] | Potency [13] | outcome [14] | outcome [15] | outcome [16] | outcome [17] | Potency [3] | outcome [5]

O=C(CCCN1CC=C(n2c(=O)[nH]c3ccccc32)CC1)c1ccc(F)cc1
active: Potency [20] 3.16 µM
inactive: Potency [2] | outcome [5]

Nc1ccc(C(=O)NCC(=O)O)cc1
inactive: Potency [3] | outcome [5]
